Screen size: about 5,500 compounds; about 2,000 (36%) were called active. About 18% were inconclusive and are not listed. Rule as the data show it: active = normalized growth mostly below about 0.91 (no sharp cut-off); inconclusive = no clear call, values can overlap the other calls; inactive = mostly above about 0.92. This is one part of the list.
Assay: chemical genetic growth profiling, strain panel (AID 1159580);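 also: tested at 20 µM; growth read once vehicle control cultures reached saturation at 30 °C; 1 = growth at the plate median or of vehicle wells; lower values mean less growth of the strain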
Settings: growth OD

Measured: normalized growth

O=C1CC2OCC=C3CN4CC[C@]56c7ccccc7N1C5[C@H]2[C@H]3CC46 (some centres not stated)
inactive: S. cerevisiae deletion strains, locus YJR075W, strain HOC1, stronger effect = lower value 1.01 | S. cerevisiae deletion strains, locus YKL009W, strain mrt4, stronger effect = lower value 1 | S. cerevisiae deletion strains, locus YKL068W, stronger effect = lower value 1 | S. cerevisiae deletion strains, locus YKL085W, strain MDH1 (second series), stronger effect = lower value 1 | S. cerevisiae deletion strains, locus YKL085W, strain MDH1, stronger effect = lower value 1 | S. cerevisiae deletion strains, locus YKL160W, strain elf1, stronger effect = lower value 1.03 | S. cerevisiae deletion strains, locus YKL190W, strain CNB1, stronger effect = lower value 1.01 | S. cerevisiae deletion strains, locus YKR001C, strain vps1, stronger effect = lower value 0.996 | S. cerevisiae deletion strains, locus YKR026C, strain gcn3, stronger effect = lower value 1.04 | S. cerevisiae deletion strains, locus YKR091W, strain srl3, stronger effect = lower value 1.01 | S. cerevisiae deletion strains, locus YLL001W, strain dnm1, stronger effect = lower value 1.03 | S. cerevisiae deletion strains, locus YLL026W, stronger effect = lower value 1.01 | S. cerevisiae deletion strains, locus YLL041C, strain sdh2, stronger effect = lower value 1.02 | S. cerevisiae deletion strains, locus YLR027C, strain aat2, stronger effect = lower value 1.03 | S. cerevisiae deletion strains, locus YLR039C, strain RIC1, stronger effect = lower value 1.03 | S. cerevisiae deletion strains, locus YLR058C, strain SHM2, stronger effect = lower value 1.02 | S. cerevisiae deletion strains, locus YLR102C, strain apc9, stronger effect = lower value 1 | S. cerevisiae deletion strains, locus YLR113W, strain HOG1, stronger effect = lower value 0.938 | S. cerevisiae deletion strains, locus YLR221C, strain rsa3, stronger effect = lower value 1.02 | S. cerevisiae deletion strains, locus YLR258W, strain gsy2, stronger effect = lower value 1.03 | S. cerevisiae deletion strains, locus YLR262C, strain YPT6 (second series), stronger effect = lower value 1.05 | S. cerevisiae deletion strains, locus YLR262C, strain YPT6, stronger effect = lower value 1.1 | S. cerevisiae deletion strains, locus YLR268W, strain sec22, stronger effect = lower value 0.994 | S. cerevisiae deletion strains, locus YLR320W, strain mms22, stronger effect = lower value 1.03 | S. cerevisiae deletion strains, locus YLR330W, strain CHS5, stronger effect = lower value 1.01 | S. cerevisiae deletion strains, locus YLR342W, strain FKS1 (second series), stronger effect = lower value 0.999 | S. cerevisiae deletion strains, locus YLR342W, strain FKS1, stronger effect = lower value 1.01 | S. cerevisiae deletion strains, locus YLR357W, strain rsc2, stronger effect = lower value 1.03 | S. cerevisiae deletion strains, locus YLR370C, strain arc18, stronger effect = lower value 1.03 | S. cerevisiae deletion strains, locus YLR371W, strain rom2, stronger effect = lower value 0.993 | S. cerevisiae deletion strains, locus YLR384C, strain iki3, stronger effect = lower value 1.03 | S. cerevisiae deletion strains, locus YLR418C, strain cdc73, stronger effect = lower value 0.961 | S. cerevisiae deletion strains, locus YML016C, strain PPZ1, stronger effect = lower value 1.01 | S. cerevisiae deletion strains, locus YML032C, strain rad52, stronger effect = lower value 0.995 | S. cerevisiae deletion strains, locus YML120C, strain ndi1, stronger effect = lower value 1.02 | S. cerevisiae deletion strains, locus YML124C, strain tub3, stronger effect = lower value 0.999 | S. cerevisiae deletion strains, locus YMR058W, strain fet3, stronger effect = lower value 1.02 | S. cerevisiae deletion strains, locus YMR078C, strain ctf18, stronger effect = lower value 0.998 | S. cerevisiae deletion strains, locus YMR125W, strain sto1, stronger effect = lower value 1.02 | S. cerevisiae deletion strains, locus YMR129W, stronger effect = lower value 1.03 | S. cerevisiae deletion strains, locus YMR205C, strain PFK2, stronger effect = lower value 1.05 | S. cerevisiae deletion strains, locus YMR223W, strain ubp8, stronger effect = lower value 0.989 | S. cerevisiae deletion strains, locus YMR231W, strain pep5, stronger effect = lower value 1.03 | S. cerevisiae deletion strains, locus YMR263W, strain SAP30, stronger effect = lower value 1.01 | S. cerevisiae deletion strains, locus YMR307W, strain GAS1, stronger effect = lower value 0.979 | S. cerevisiae deletion strains, locus YNL067W, strain RPL9B, stronger effect = lower value 1.01 | S. cerevisiae deletion strains, locus YNL071W, strain lat1, stronger effect = lower value 1.01 | S. cerevisiae deletion strains, locus YNL128W, strain TEP1, stronger effect = lower value 1.01 | S. cerevisiae deletion strains, locus YNL153C, strain GIM3, stronger effect = lower value 1.02 | S. cerevisiae deletion strains, locus YNL183C, strain NPR1, stronger effect = lower value 0.933 | S. cerevisiae deletion strains, locus YNL209W, strain ssb2, stronger effect = lower value 1.02 | S. cerevisiae deletion strains, locus YNL233W, strain BNI4, stronger effect = lower value 1.01 | S. cerevisiae deletion strains, locus YNL248C, strain rpa49, stronger effect = lower value 1.04 | S. cerevisiae deletion strains, locus YNL250W, strain rad50, stronger effect = lower value 1 | S. cerevisiae deletion strains, locus YNL271C, strain bni1, stronger effect = lower value 0.997 | S. cerevisiae deletion strains, locus YNL298W, strain CLA4, stronger effect = lower value 0.993 | S. cerevisiae deletion strains, locus YNL307C, strain MCK1, stronger effect = lower value 0.994 | S. cerevisiae deletion strains, locus YNL322C, strain KRE1 (second series), stronger effect = lower value 1.03 | S. cerevisiae deletion strains, locus YNL322C, strain KRE1, stronger effect = lower value 1.01 | S. cerevisiae deletion strains, locus YNR049C, strain mso1, stronger effect = lower value 1.01 | S. cerevisiae deletion strains, locus YNR052C, strain pop2, stronger effect = lower value 0.997 | S. cerevisiae deletion strains, locus YOL006C, strain TOP1, stronger effect = lower value 1.03 | S. cerevisiae deletion strains, locus YOL012C, strain htz1 1.63 | S. cerevisiae deletion strains, locus YOL147C, strain pex11, stronger effect = lower value 0.995 | S. cerevisiae deletion strains, locus YOR001W, strain rrp6, stronger effect = lower value 1.04 | S. cerevisiae deletion strains, locus YOR061W, strain CKA2, stronger effect = lower value 1.01 | S. cerevisiae deletion strains, locus YOR069W, strain VPS5, stronger effect = lower value 1.01 | S. cerevisiae deletion strains, locus YOR070C, strain gyp1, stronger effect = lower value 1.01 | S. cerevisiae deletion strains, locus YOR080W, strain dia2, stronger effect = lower value 1.04 | S. cerevisiae deletion strains, locus YOR083W, strain WHI5, stronger effect = lower value 1.02 | S. cerevisiae deletion strains, locus YOR106W, strain vam3, stronger effect = lower value 1.04 | S. cerevisiae deletion strains, locus YOR136W, strain idh2, stronger effect = lower value 0.985 | S. cerevisiae deletion strains, locus YOR144C, strain elg1, stronger effect = lower value 1 | S. cerevisiae deletion strains, locus YOR184W, strain ser1, stronger effect = lower value 0.979 | S. cerevisiae deletion strains, locus YOR231W, strain MKK1, stronger effect = lower value 0.955 | S. cerevisiae deletion strains, locus YOR265W, strain rbl2, stronger effect = lower value 1.03 | S. cerevisiae deletion strains, locus YOR270C, strain vph1, stronger effect = lower value 1.05 | S. cerevisiae deletion strains, locus YOR290C, strain snf2, stronger effect = lower value 1.02 | S. cerevisiae deletion strains, locus YOR316C, strain cot1, stronger effect = lower value 1 | S. cerevisiae deletion strains, locus YPL051W, strain arl3, stronger effect = lower value 1.03 | S. cerevisiae deletion strains, locus YPL055C, strain LGE1, stronger effect = lower value 1.03 | S. cerevisiae deletion strains, locus YPL078C, strain atp4, stronger effect = lower value 1.02 | S. cerevisiae deletion strains, locus YPL106C, strain sse1, stronger effect = lower value 1.03 | S. cerevisiae deletion strains, locus YPL240C, strain hsp82, stronger effect = lower value 1.03 | S. cerevisiae deletion strains, locus YPL241C, strain CIN2, stronger effect = lower value 0.978 | S. cerevisiae deletion strains, locus YPL256C, strain CLN2, stronger effect = lower value 0.951 | S. cerevisiae deletion strains, locus YPR119W, strain clb2, stronger effect = lower value 0.995 | S. cerevisiae deletion strains, locus YPR141C, strain kar3, stronger effect = lower value 1 | S. cerevisiae deletion strains, locus YPR163C, strain tif3, stronger effect = lower value 0.996 | S. cerevisiae deletion strains, locus YPR167C, strain met16, stronger effect = lower value 1.01 | S. cerevisiae deletion strains, strain wtn01, stronger effect = lower value 0.993 | S. cerevisiae strains, strain wild type, stronger effect = lower value 1.01
